About 83,000 compounds went through this panel and 20% of them were active in at least one assay; those are over-represented in the sample as a whole.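 Results are percent growth after 48 hours of single-concentration exposure. 100 means growth as in untreated cells, lower positive values show inhibition; negative values down to -100 show cell death.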 Active and inactive are the calls of the source. The calls were made as follows: active = growth percent below 10; inactive = the rest.

The results in this text go back to PubChem BioAssay (NCI).

One assay has as its system KM12 colon. Briefly: NCI-60 one-dose screen, 48 h (100 = growth as untreated, 0 = no growth, -100 = all killed). The following applies: 10 µM unless noted.
With `CN1CCN(/C(=N\c2sc(-c3ccccc3)nc2-c2ccccc2)c2ccccc2)CC1`, the growth was 24.5% (inactive).
As for `N=C1N=C(SCc2nc3ccccc3[nH]2)NC(=O)/C1=C/c1ccc(Cl)cc1`, the growth is 104% (inactive).
The same measure, in the same setting: the value for `C/C(=N\N=C1/C(=O)Nc2ccc(Cl)cc21)c1ccc2c(c1)Nc1ccccc1S2` was -79.3% (active); that for `Cc1cccc(NC(=O)CN2CCN(c3ncnc4c3cnn4-c3ccccc3)CC2)c1` was 90.4% (inactive).
Same read-out and setting: the figure for `CN(C)CCOc1ccc(C(=O)C2[C@H](c3ccc(Cl)cc3)[C@@H](c3ccccc3)NC23C(=O)Nc2ccccc23)cc1` (stereo partly drawn) is 33.4% (inactive); for `COc1ccc2[nH]cc(-c3nnc(N)nc3-c3cn(C)c4ncc(Br)cc34)c2c1` it is 75.5% (inactive).

Another assay relates to MDA-MB-468 breast. Described as above. Particulars: 10 µM unless noted.
For the compound `COc1c(F)ccc(C(=O)Nc2ccc3nc(NC(=O)C4CCCN(S(=O)(=O)C5CC5)C4)sc3c2)c1F` (stereo not drawn), the growth was 3.58% (active).
Still for that read-out and setting: the figure for `CCOC(=O)C1=C(N)N(c2ccccc2)C2=C(C(=O)CC(C)(C)C2)C1c1ccc(N2CCOCC2)cc1` (stereo not drawn) is 89.6% (inactive).
On the same count and under the same terms, the figure for `OCC1(CCCc2ccccc2)CCCN(c2nccc3ccccc23)C1` (stereo not drawn) is -15.8% (active); for `COc1ccc(/C=N/NC(=O)Cn2nc(Cc3ccc(OC)cc3)c3onc(C)c3c2=O)cc1` it is 67.4% (inactive).
Same read-out and setting: the figure for `O=[N+]([O-])c1ccc(/C=C/c2nc3ccccc3n3c(=S)[nH]nc23)cc1` is 66.5% (inactive); for `COC(=O)/C=C/c1cccc2c1C(=O)NC(C)(c1cc3ccccc3oc1=O)N2` (stereo not drawn) it is 64.7% (inactive).
For the compound `CCN(CC)c1ccc(/C=N/Nc2nc(-c3ccc(Br)cc3)cs2)c(O)c1`, the growth was 69% (inactive).
